Reference: the supplement of paper PMC12669797
Counter-ions that a name gives are not always drawn. ± gives the standard deviation of the averaged measurements.

What was measured:
[1] = system: ES2; experiment: cell viability relative to DMSO control (MTS) (fraction of DMSO control); higher = more viable cells / less growth inhibition; conditions: 10 µM; 48 h
How it was run: (§1)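 TOV-21G and ES2 clear cell carcinoma cells were seeded at 5000 cells per well in 96-well plates and grown for 24 h. Cells then received a 367-compound […] library at 10 µM final concentration, with DMSO in control wells. After 48 h, viability was read by MTS assay (CellTiter 96 AQueous One Solution) following the maker's protocol. Cell viability is expressed as a fraction of the DMSO control.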

[2] = system: TOV-21G; experiment: as above; conditions: 10 µM; 48 h
How it was run: as §1

SMILES | cell viability [1] | cell viability [2]
Cc1sc2c(c1C)C(c1ccc(Cl)cc1)=N[C@@H](CC(=O)OC(C)(C)C)c1nnc(C)n1-2 | 0.502 | 0.305
COc1ccc2c3c([nH]c2c1)[C@H](C=C(C)C)N1C(=O)[C@@H]2CCCN2C(=O)[C@@H]1C3 [Fumitremorgin C] | 0.945 | 0.838
CNc1ccc2oc(C[C@H]3O[C@@]4(CC[C@H]3C)O[C@H]([C@H](C)C(=O)c3ccc[nH]3)[C@H](C)C[C@H]4C)nc2c1C(=O)O | 0.425 | 0.284
C[C@@]12C(=O)OC(=O)[C@]1(C)[C@H]1CC[C@@H]2O1 [Cantharidin] | 0.495 | 0.403
O=C1Nc2ccccc2C2(CCN(CCc3ccc(C(F)(F)F)cc3)CC2)O1 | 0.915 | 1.12
CO[C@@H]1C[C@@H](C[C@H]2CC[C@H](C)[C@H]([C@@H](C)C(=O)O)O2)O[C@]2(O[C@](C)([C@H]3CC[C@@](C)([C@@H]4O[C@@H]([C@H]5O[C@@](O)(CO)[C@H](C)C[C@@H]5C)C[C@@H]4C)O3)C[C@H]2C)[C@@H]1C [Nigericin] | 0.437 | 0.344
C[C@]12CCC(=O)C(O)=C1CC[C@@H]1[C@@H]2CC[C@]2(C)C(=O)CC[C@@H]12 [Formestane] | 1.11 | 1.32
O=C(O)c1nn(Cc2ccc(Cl)cc2Cl)c2ccccc12 [Lonidamine] | 0.925 | 1.09
CC[C@H]1/C=C/C=C/C[C@@H](C)[C@H](O)[C@@](C)(O)C(=O)[C@@H](C)[C@H](O)[C@@H](C)C(=O)[C@@H](C)[C@H](O)[C@@H](C)/C=C/C(=O)O[C@@H]2[C@H](C)[C@H](CC1)O[C@]1(CC[C@H](C)[C@H](C[C@@H](C)O)O1)[C@H]2C [Oligomycin] | 0.67 | 0.535
C=C1[C@@H](C)[C@H]2[C@H](Cc3ccccc3)NC(=O)[C@]23[C@H](OC(C)=O)/C=C/[C@@](C)(O)C(=O)[C@@H](C)C/C=C/[C@H]3[C@@H]1O [Cytochalasin D] | 0.498 | 0.472
CN1C(=O)[C@]2(Cc3cn([C@]45C[C@@]67SS[C@@](CO)(C(=O)N6[C@H]4Nc4ccccc45)N(C)C7=O)c4ccccc34)SS[C@@]1(CO)C(=O)N2C [Chetomin] | 0.32 | 0.254
CC[C@@]1([C@@H]2O[C@@H]([C@H]3O[C@@](O)(CO)[C@H](C)C[C@@H]3C)C[C@@H]2C)CC[C@H]([C@]2(C)CC[C@]3(C[C@H](O)[C@@H](C)[C@@H]([C@@H](C)[C@@H](OC)[C@H](C)C(=O)O)O3)O2)O1 [Monensin] | 0.419 | 0.368
CO/C1=C\C(C)=C\[C@@H](C)[C@@H](O)[C@@H](C)C/C(C)=C/C=C/[C@H](OC)[C@@H]([C@@H](C)[C@@H](O)[C@H](C)[C@@]2(O)C[C@@H](O)[C@H](C)[C@@H](C(C)C)O2)OC1=O [Bafilomycin A1] | 0.467 | 0.395
CN1C(=O)CN=C(c2ccc(Cl)cc2)c2cc(Cl)ccc21 | 1.1 | 0.825
CN(N=O)c1cc(O)ccc1O [Dephostatin] | 1.14 | 1.02
N=C(N)NN [Aminoguanidine, HCl] | 0.55 | 0.337
CC(C)(C)c1cc(C=C(C#N)C#N)cc(Br)c1O | 0.94 ± 0.18 | 1.09 ± 0.034
C/C(O)=C(\C#N)C(=O)Nc1cc(Br)ccc1Br | 1.06 ± 0.013 | 1.34 ± 0.19
C[C@H](CCC(=O)O)C[C@H](C)C[C@H](C)C(=O)/C=C(\O)[C@H](C)C[C@H](C)C/C=C/[C@@H](C)[C@@H](O)[C@@H](C)[C@@H](O)C[C@@H]1CC[C@@](C)([C@H]2CC[C@@](C)([C@@H](C)O)O2)O1 [Ionomycin] | 0.54 | 0.501
CC1=C2C(=O)[C@H]3[C@@H](CC=C4C[C@@H](O)CC[C@@]43C)[C@@H]2CC[C@]12O[C@@H]1C[C@H](C)CN[C@H]1[C@H]2C [Jervine] | 1.04 | 1.64
CN[C@@H]1C[C@H]2O[C@@](C)([C@@H]1OC)n1c3ccccc3c3c4c(c5c6ccccc6n2c5c31)C(=O)NC4 [Staurosporine] | 0.301 | 0.239
O[C@H]1[C@H]2[C@H](O)CCCN2C[C@H]1O [Swainsonine] | 0.98 | 0.689
